Screening results as filed in PubChem BioAssay.
GALK inh = blocks human galactokinase activity; 0.007% of 270,000 active; Purified GALK, Kinase-Glo residual ATP luminescence; AID 1868; Potency, µM (doses to about 57.5 µM), most hits filed as inhibitors; P51570
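5 nM enzyme, 35 uM ATP, 100 uM galactose, 20 mM HEPES pH8.0, 5 mM MgCl2; 1 h RT; residual ATP by Kinase-Glo Plus luminescence, qHTS format.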
USP2a inh = inhibitors of human ubiquitin-specific protease USP2a; AID 463254; 0.01% of 330,000 active; O75604; Potency, µM (series often up to 38.3 µM), hits mostly inhibitors; USP2 core, Ub-CHOP2 coupled fluorogenic reporter, 485/531
Target sequence (O75604 whole entry, looked up): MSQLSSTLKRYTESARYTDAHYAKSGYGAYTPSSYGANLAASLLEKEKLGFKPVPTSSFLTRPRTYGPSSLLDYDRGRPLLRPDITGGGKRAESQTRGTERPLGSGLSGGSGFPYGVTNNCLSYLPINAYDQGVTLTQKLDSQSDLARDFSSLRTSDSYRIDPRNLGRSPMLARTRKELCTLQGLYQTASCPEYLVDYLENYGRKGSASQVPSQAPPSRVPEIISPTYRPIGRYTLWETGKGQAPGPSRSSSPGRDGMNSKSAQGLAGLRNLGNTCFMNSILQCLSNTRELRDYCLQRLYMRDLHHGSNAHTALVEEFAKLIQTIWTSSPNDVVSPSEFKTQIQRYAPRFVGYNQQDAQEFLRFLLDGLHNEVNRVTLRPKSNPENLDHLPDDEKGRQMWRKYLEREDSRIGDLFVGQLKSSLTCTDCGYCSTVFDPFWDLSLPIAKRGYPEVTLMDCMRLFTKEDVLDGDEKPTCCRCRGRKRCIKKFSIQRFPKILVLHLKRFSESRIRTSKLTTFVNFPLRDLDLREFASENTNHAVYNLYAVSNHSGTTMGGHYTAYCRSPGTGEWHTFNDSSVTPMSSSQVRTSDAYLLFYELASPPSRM
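Cell-free coupled assay: 10nM USP2 core preincubated 30min RT with compound in Tris-HCl pH 8.0/CaCl2/CHAPS buffer, then 25nM Ub-CHOP2 and 25nM reporter substrate; fluorescence (Ex 485/Em 531) read after 60min RT, normalized to NEM inhibition, concentration-response curves fitted.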
Eya2 phos inh = inhibitors of human Eya2 phosphatase activity; O00167; Potency, µM (titrated, usually from 76.9 µM), hits mostly inhibitors; recombinant Eya2, OMFP fluorescence dephosphorylation (OMFP is methylfluorescein phosphate); 0.006% of 330,000 active
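Eya2 protein (added as 0.2 uM solution) was preincubated with compound for 10 min at ambient temperature in 50 mM HEPES pH 7.5, 50 mM NaCl, 5 uM MgCl2, 0.05% BSA, 1 mM DTT. OMFP (added at 50 uM) then reacted 10 min; fluorescence read at 485/525 nm.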
ClpP mod = qHTS Assay for Activators of ClpP | ATP-dependent Clp protease proteolytic subunit (Bacillus subtilis (strain 168)), P80244 | purified B. subtilis ClpP, FRET peptide cleavage, 20 min | Potency, µM (titrated, usually from 57.5 µM) | 1.9% of 340,000 active | AID 651965, 2013; active = well fitted falling curve with a large enough effect; inconclusive = small, poorly fitted or top-dose-only effect; inactive = no such curve, though single readings can be large or run the other way; also: the source files actives as falling curves though it sought activators and does not explain the sign; nearly all actives have a fitted effect of over 65% in size
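Buffer: 100 mM Tris/HCl pH8, 100 mM KCl, 0.05% low protease BSA, 2.5% glycerol, 0.01% Tween-20. ClpP 10 microg/mL final; 20 min RT; delta FRET normalized to ADEP and DMSO controls.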
Numbers stand for hits. This excerpt belongs to a sample that is enriched for hits. Unless noted, calls follow the shape of the dose curve; as a rule, active = well fitted inhibition curve with a large enough effect; inconclusive = small, poorly fitted or top-dose-only effect, or effect the other way; inactive = flat fitted curve, though single readings scatter.

Results for Cc1ccccc1-n1cc[nH]c1=S ?
GALK inh: inactive; USP2a inh: inactive; Eya2 phos inh: inconclusive

Results for COc1ccc2oc(C(=O)NCC(c3ccco3)N(C)C)c(C)c2c1 (stereo not given) ?
USP2a inh: inactive; Eya2 phos inh: inactive; ClpP mod: 28µM

How did O=C(NCc1cccc(Cl)c1)c1cnc(N2CCCCC2)c2ccccc12 do in these assays?
ClpP mod: 32µM

How did COc1ccc(OC)c(C2C3CN(C(C)C)CC=C3C(C#N)=C(N)C2(C#N)C#N)c1 (stereo not given) do in these assays?
GALK inh: inactive; USP2a inh: inactive; Eya2 phos inh: inactive; ClpP mod: inactive

What do the screens show for `COc1nn(-c2nc(-c3ccccc3)cc(C(F)(F)F)n2)cc1[N+](=O)[O-]`?
GALK inh: inactive; USP2a inh: inactive; Eya2 phos inh: inactive; ClpP mod: 22µM

What do the screens show for `O=C(CCc1ccccc1Cl)Nc1ccc(S(=O)(=O)N2CCOCC2)cc1`?
USP2a inh: inactive; Eya2 phos inh: inactive; ClpP mod: inconclusive

How did COCc1cc(C)nc2sc(C(=O)Nc3nccs3)c(N)c12 do in these assays?
GALK inh: inactive; USP2a inh: inactive; Eya2 phos inh: inactive; ClpP mod: inactive

Results for CC1CCCC(C)N1/N=C/c1ccccc1F (stereo not given) ?
GALK inh: inactive; USP2a inh: inactive; Eya2 phos inh: inactive

How did COc1ccc(-c2noc(C3CCCN(C(=O)c4ccccc4OC)C3)n2)cc1OC (stereo not given) do in these assays?
GALK inh: inactive; USP2a inh: inactive; Eya2 phos inh: inactive; ClpP mod: inactive

What do the screens show for `CCc1nc(N)c(C#N)c(-c2ccccc2OC)c1C`?
GALK inh: inactive; USP2a inh: inactive; Eya2 phos inh: inactive; ClpP mod: 28.2µM

How did OCCCCCNc1ncnc2ccccc12 do in these assays?
GALK inh: inactive; USP2a inh: inactive; Eya2 phos inh: inactive; ClpP mod: inactive

What do the screens show for `COc1ccc(-c2nc(-c3cccs3)c(-c3cccs3)[nH]2)cc1O`?
GALK inh: inactive; USP2a inh: inactive; Eya2 phos inh: inactive; ClpP mod: 25.1µM

How did Cn1c(CCN2CCCCC2)nc2cc(NS(=O)(=O)c3ccccc3)ccc21 do in these assays?
GALK inh: inactive; USP2a inh: inactive; Eya2 phos inh: inactive; ClpP mod: 28µM

How did CC1=C(C(N)=O)C(c2cccnc2)n2nc(-c3cccc(C)c3)nc2N1 (stereo not given) do in these assays?
GALK inh: inactive; USP2a inh: inactive; Eya2 phos inh: inactive; ClpP mod: 31.6µM

What do the screens show for `COC(=O)C1CCCN1S(=O)(=O)c1ccc2ccccc2c1` (stereo not given)?
GALK inh: inactive; USP2a inh: inactive; Eya2 phos inh: inactive; ClpP mod: inactive

How did Cc1nn(C)cc1/C=C(/C#N)C(N)=O do in these assays?
GALK inh: inactive; USP2a inh: inactive; Eya2 phos inh: inactive; ClpP mod: 15.8µM

How did CCCn1c(-c2ccccc2)nc2c(=O)n(C)c(=O)[nH]c21 do in these assays?
GALK inh: inactive; USP2a inh: inactive; Eya2 phos inh: inactive; ClpP mod: inconclusive

What do the screens show for `CCCCOc1ncnc2c1[nH]c1ccc(F)cc12`?
GALK inh: inactive; USP2a inh: inactive; Eya2 phos inh: inactive; ClpP mod: 15.8µM

Results for Cc1ccc(Cl)cc1NC(=O)c1ccc(NC(=O)N2CCSc3ncccc32)cc1 ?
ClpP mod: 32µM

How did CC(C)CN1C(=O)c2ccc(NC(=O)c3cccs3)cc2C1=O do in these assays?
GALK inh: inactive; USP2a inh: inactive; Eya2 phos inh: inactive; ClpP mod: 28.2µM

Results for Cc1cc(C(=O)Nc2sc(C)c(-c3ccc(F)cc3)c2C(N)=O)no1 ?
GALK inh: inactive; USP2a inh: inactive; Eya2 phos inh: inactive; ClpP mod: 13µM

What do the screens show for `O=S(=O)(O)C1CCNCC1`?
USP2a inh: inactive; Eya2 phos inh: inactive

What do the screens show for `COc1ccccc1-c1cc(C2CC2)nc(N)c1C#N`?
GALK inh: inactive; USP2a inh: inactive; Eya2 phos inh: inactive; ClpP mod: 28.2µM

Results for Cc1ccc(C)c(-c2csc(NC(=O)C3=COCCO3)n2)c1 ?
USP2a inh: inactive; Eya2 phos inh: inactive

How did COc1ccc(C2(C)NC(=O)N(CC(=O)Nc3ccc(-c4nc5ccc(C)cc5s4)cc3)C2=O)cc1 (stereo not given) do in these assays?
GALK inh: inactive; USP2a inh: inactive; Eya2 phos inh: inactive

What do the screens show for `O=C(NCc1ccccc1Cl)c1ccc2c(c1)NC(=O)C(CS(=O)(=O)Cc1ccc(F)cc1Cl)N2` (stereo not given)?
ClpP mod: inactive

How did COc1ccc(Nc2nc(C)cc(-c3cc(-c4ccccc4)on3)n2)cc1 do in these assays?
ClpP mod: 28µM

How did COc1cccc(-c2cc(C(F)(F)F)nc(N3CCC(C)CC3)n2)c1 do in these assays?
GALK inh: inactive; USP2a inh: inactive; Eya2 phos inh: inactive; ClpP mod: 25µM

What do the screens show for `COc1ccc(NC(=O)N2CCCC2C(=O)NC23CC4CC(CC(C4)C2)C3)cc1` (stereo not given)?
GALK inh: inactive; USP2a inh: inactive; Eya2 phos inh: inactive

Results for COc1cccc(Nc2nn3c(=O)c4ccccc4nc3s2)c1 ?
USP2a inh: inactive; Eya2 phos inh: inactive

What do the screens show for `COc1ccc(OC)c2sc(NC(=O)C3=COCCO3)nc12`?
GALK inh: inactive; USP2a inh: inactive; Eya2 phos inh: inactive; ClpP mod: inactive

What do the screens show for `CCN1CCN(Cc2c(O)ccc3c(=O)c(-c4ccccc4OC)coc23)CC1`?
GALK inh: inactive; USP2a inh: inactive; Eya2 phos inh: inactive; ClpP mod: inconclusive

What do the screens show for `Cc1cccc(N(CC(=O)NC2CCCC2)C(=O)c2csnn2)c1C`?
GALK inh: inactive; USP2a inh: inactive; Eya2 phos inh: inactive

How did N#Cc1c(N2CCCC2)nc(N)c2c(N)nc(N3CCCC3)cc12 do in these assays?
GALK inh: inconclusive; USP2a inh: inactive; Eya2 phos inh: inactive; ClpP mod: 7.9µM

Results for Cc1nc(-c2cn[nH]c2)c2cc(C)oc2n1 ?
GALK inh: inactive; USP2a inh: inactive; Eya2 phos inh: inactive; ClpP mod: 28.2µM

Results for O=C1C2C3C=CC(C4CC34)C2C(=O)N1/N=C/c1ccc(-c2cccc([N+](=O)[O-])c2)o1 (stereo not given) ?
GALK inh: inactive; USP2a inh: inactive; Eya2 phos inh: inactive; ClpP mod: 32µM

How did O=C(Cc1cccc(NC(=O)C2CCCN(C(=O)C3CCC3)C2)c1)Nc1cccc(C(=O)N2CCCCC2)c1 (stereo not given) do in these assays?
ClpP mod: inactive

What do the screens show for `Cc1cccc2nc(-c3ccccn3)c(Nc3ccc(F)cc3)n12`?
ClpP mod: inactive

Results for CC(C)c1[nH]c(=O)c(C#N)c2c1COC(C)(C)C2 ?
GALK inh: inactive; USP2a inh: inactive; Eya2 phos inh: inactive; ClpP mod: 31.6µM

Results for O=C(NN1CCOCC1)c1cc(Cl)ccc1Cl ?
GALK inh: inactive; USP2a inh: inactive; Eya2 phos inh: inactive; ClpP mod: inactive
